# Source: PubChem BioAssay (NCI)
# This is part of a sample that, as a whole, favours compounds with a hit. Of some 79,000 tested, about 15% had one in any assay. A number with no mark means an inactive call. Calls of active or inactive are those of the source. Rule as the data show it: active = growth inhibition above about 70%; inactive = the rest.
# Experiment: NCI Yeast Anticancer Drug Screen. Data for the rad50 strain (AID 155);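 also: 0% = growth of vehicle-only cultures of the same strain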
# Details: S. cerevisiae rad50 strain growth inhibition; at 5.0 µM (retest, dose inferred, filed as 0.5); hits give high values
# Procedure, shortened: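 Compounds were tested on a yeast strain with an engineered DNA damage repair alteration; the reported value is growth inhibition normalised to vehicle treatment.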
row,Structure (SMILES),growth inhibition
1,Cc1cc(NCCCCCCCNc2cc(C)nc3cc(N)ccc23)c2ccc(N)cc2n1,4%
2,C[C@]12CC[C@H]3[C@@H](CCC4=CC(=O)CC[C@@]43C)[C@@H]1CC[C@@H]2C(=O)C=O,19%
3,COc1cc2c[n+](C)c3c4cc(OC)c(OCc5ccccc5)cc4c(OCc4ccccc4)cc3c2cc1OC,33%
4,Nc1ncnc2c1c(-c1ccc(Cl)cc1)cn2-c1ccccc1,21%
5,Cc1c[nH]c2nc(C)n(-c3ccccc3)c(=N)c12,-1%
6,COc1ccc(Cc2ccc3c(C)cc(Cl)nc3c2)cc1,1%
7,COC(=O)c1ccc(NCc2c(O)ccc(O)c2Br)cc1Cl,21%
8,CC1=CC(=O)c2c(O)c3c(c(O)c2C1=O)C1C(O)C(C3=O)C23C(=O)c4c(O)c(C)cc(O)c4C(O)=C2C(=O)CC(O)C13 (centres undefined),-27%
9,CC(C)(O)[C@H](CCO)O[Si](c1ccccc1)(c1ccccc1)C(C)(C)C,26%
10,COC(=O)/C(C#N)=C(/SC)N(C)C,4%
11,N#CC(C(=O)CCCC(=O)Nc1ccc(Cl)cc1)c1ccccc1Cl (centres undefined),2%
12,FC(F)(F)c1cccc(Nc2ccc3cnc4ccccc4c3c2)c1,6%
13,CN1C(/C=C/c2ccc(O)c3ncccc23)CCC2CCCC(O)C21 (centres undefined),1%
14,N#CC1(C#N)C(C#N)(C#N)C12CCCC2,5%
15,O=C1C(Cl)=C(Cl)C(=O)C2=C1CC(Cl)C(Cl)C2 (centres undefined),87% (active)
16,N#CC(/C=C/c1ccccc1)(NO)Nc1cccc(Cl)c1 (centres undefined),6%
17,O=C(O)c1ccccc1C(c1ccccc1)c1ccccc1,15%
18,OCC1(c2ccccc2)OC1c1ccccc1 (centres undefined),-156%
19,COc1ccc(NS(=O)(=O)c2ccc(F)cc2)cc1,-21%
20,CCn1c2nc(=O)n(C)c(=O)c-2[n+]([O-])c2cc(C)ccc21,16%

row,Structure (SMILES),growth inhibition
1,O=[N+]([O-])C(=C(Nc1ccccc1)Nc1ccccc1)C(Cl)=C(Cl)Cl,97% (active)
2,CCC/C(=N\NC(=S)N(C)C)c1ccccn1,89% (active)
3,O=C(CSc1cc[o+]cc1)c1cccc([N+](=O)[O-])c1,0%
4,CC12CCC(c3sc(N)c(C#N)c31)C2(C)C (centres undefined),-14%
5,N#CC(C#N)=C(C1CC1)C1CC1,-76%
6,Cc1c(N=Nc2cccc(F)c2)c(-c2ccccc2)nn1C(N)=S,14%
7,CN1COc2c(Cl)cc(Cl)cc2C1,-3%
8,O=C1CCCCO1,1%
9,Nc1cc2c(cc1/C=C(\C(=O)O)c1ccccc1)OCO2,-1%
10,Cc1cc2c(cc1C)C(=O)OC2=O,1%
11,C(/Cc1ccc2c(c1)OCO2)=N\NC1=NCCCCN1,-3%
12,CCCCCCCCN(CCCCCCCC)CC(O)c1cc(-c2ccc(OC)cc2)nc2cc(Cl)ccc12 (centres undefined),-2%
13,Cc1cc(C(=O)CBr)c(CN2C(=O)c3ccccc3C2=O)c(=O)n1C,17%
14,O=C(O)c1ccccc1-c1c2ccc(=O)c(Br)c-2oc2c(Br)c(O)ccc12,13%
15,O=C(Nc1cccc(NC(=O)c2cc(=O)c3ccccc3o2)n1)c1cc(=O)c2ccccc2o1,34%
16,COC(=O)c1nc(=S)[nH]c(C(=O)OC)c1C(=O)c1ccc([N+](=O)[O-])cc1,5%
17,COC1/C=C\C=C(/C)C(=O)Nc2cc3nc4cc(Br)ccc4oc-3c(c2=O)CC(C)CC(OC)C(O)C(C)/C=C(\C)C1OC(N)=O (centres undefined),54%
18,NC(=S)C(=S)N/C=C(/c1ccc(Cl)cc1)S(=O)(=O)Cc1ccc(Cl)cc1,1%
19,O=C(Cc1ccccc1)c1ccccc1C(=O)NNc1ccccc1,7%
